Data taken from PubChem BioAssay (NCATS).
Records with an inconclusive call do not appear. Active and inactive are the calls of the source. Calls come from the whole dose curve; as a rule, active = well fitted curve in the direction sought with a large enough effect; inconclusive = small, poorly fitted or top-dose-only effect, or another doubt; inactive = no such curve, though single readings can be large; an effect the other way counts as inactive or inconclusive.

Experiments:
[1] = qHTS Assay for Identifying Gametocytocidal Compounds (AID 743244);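 note: % is set by controls: 0 for no effect and ±100 for the full control effect; actives lower the fluorescent signal which means gametocytes are killed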; settings: P. falciparum 3D7 stage III-V gametocytes, alamarBlue, 72 h; max response: hits give low values
How it was run: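 3D7 gametocytes, stages III–V, 20,000/well; cpd 72 h, 37 °C/5% CO2; + alamarBlue 24 h; fluor. Ex 525/Em 598.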

[2] = qHTS assay for measurement of the activity of small molecule inhibitors on Zika virus induced Caspase-3 activity in human iPSC derived neural progenitor cells (hNPCs) (AID 1224857); note: % of control where 0% means no effect; nearly all actives have a fitted effect of over 65% in size
How it was run: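 Cells were plated at 350 per well and grown 16 to 20 hours. Compound pretreatment lasted one hour, after which ZIKV (2 FFU/cell) was added for 6 hours. Percent inhibition was normalized between uninfected and infected controls.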

[3] = qHTS assay for measurement of the activity of small molecule inhibitors on Zika virus induced Caspase-3 activity in human astrocytoma cells (AID 1224859);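 note: plate controls were ZIKV-infected untreated cells for no effect and uninfected cells for full effect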
How it was run: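 Percent inhibition of virus-induced caspase-3/7 signal is calculated against uninfected and ZIKV-infected control cells. Cells are SNB-19, infected at 2 FFU/cell for 6 h after 1 h compound exposure.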

[4] = qHTS assay to identify small molecule inhibitors of chordoma cells - UCH-1 (AID 1259355); note: % is set by controls: 0 for no effect and ±100 for the full control effect; nearly all actives have a fitted effect of over 55% in size
How it was run: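 Screening used approved and investigational drugs in 15-point titration against 800 seeded cells per well. A fixed combination of auranofin with camptothecin, doxorubicin, rubitecan and topotecan followed compound addition, and growth was scored by CellTiter-Glo after 48hr.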

[5] = qHTS assay to identify small molecule inhibitors of chordoma cells - UCH-2 (AID 1259356); note: series mostly up to about 46 µM; % is set by controls: 0 for no effect and ±100 for the full control effect

NCCCC[C@H](N[C@@H](CCc1ccccc1)C(=O)O)C(=O)N1CCC[C@H]1C(=O)O
inactive: max response [1] -3.1% | outcome [2] | outcome [3] | Potency [4] | Potency [5]

CO/N=C1\CN(c2nc3c(cc2F)c(=O)c(C(=O)O)cn3C2CC2)CC1CN (stereo not given)
inactive: max response [1] -1.09% | outcome [2] | outcome [3] | Potency [4] | Potency [5]

CC(Cc1cccc(C(F)(F)F)c1)NCCOC(=O)c1ccccc1 (stereo not given)
inactive: max response [1] 8% | outcome [2] | outcome [3] | Potency [4] | Potency [5]

CCCCCC=CCC=CCCCCCCCC(=O)OCC
inactive: max response [1] 0.796% | outcome [2] | outcome [3] | Potency [4] | Potency [5]

CCCCCCCCCCCCCCCCOP(=O)([O-])OCC[N+](C)(C)C
inactive: max response [1] -10.8% | outcome [2] | outcome [3] | Potency [4] | Potency [5]

O=C(OCCOCCO)c1ccccc1Nc1cccc(C(F)(F)F)c1
inactive: max response [1] 12.2% | outcome [2] | outcome [3] | Potency [4] | Potency [5]

C#C[C@]1(O)CC[C@H]2[C@@H]3CCc4cc(OC5CCCC5)ccc4[C@H]3CC[C@@]21C
inactive: max response [1] 6.16% | outcome [2] | outcome [3] | Potency [4] | Potency [5]

CCOC(=O)n1ccn(C)c1=S
inactive: max response [1] 21.8% | outcome [2] | outcome [3] | Potency [4] | Potency [5]

COc1cccc(OC)c1C(=O)N[C@@H]1C(=O)N2[C@@H]1SC(C)(C)[C@@H]2C(=O)O
inactive: max response [1] -0.927% | outcome [2] | outcome [3] | Potency [4] | Potency [5]

CC(Cc1ccccc1)(NC(=O)CN)c1ccccc1 (stereo not given)
inactive: max response [1] -4.06% | outcome [2] | outcome [3] | Potency [4] | Potency [5]
